Holding throughout (settings): primary human HUVEC with PBMC; actives raise or lower the signal
Read-out in test [1]: Macrophage colony-stimulating factor (MCSF), CSF1 (gene 1435)
The test is described as follows: BSK_LPS_MCSF: BioMAP Diversity Plus: LPS Assay for Macrophage colony-stimulating factor (MCSF) Biomarker Activity (AID 2283083). An outline of the steps:
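HUVEC + PBMC co-culture (human primary), 24 h post-dose; M-CSF by ELISA; gain/loss of signal fitted bidirectionally vs DMSO baseline.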

Read-out in test [2]: Tissue Factor, F3 (gene 2152)
The test is described as follows: BSK_LPS_TissueFactor: BioMAP Diversity Plus: LPS Assay for Tissue Factor Biomarker Activity (AID 2283084). The procedure, abridged: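 HUVEC/PBMC co-culture, LPS-activated; CD142 ELISA read 24 h post-dose; bidirectional curve fit vs DMSO negative control.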

Read-out in test [3]: Tumor necrosis factor (Homo sapiens) (UniProt P01375)
The test is described as follows: BSK_LPS_TNFa: BioMAP Diversity Plus: LPS Assay for Tumour Necrosis Factor alpha (TNFa) Biomarker Activity (AID 2283085).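 As to AC50: TNFa protein level quantified by ELISA in the co-culture.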 The procedure, abridged:
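TNFa was quantified by ELISA in LPS-activated co-cultures of human endothelial cells and PBMC, 24 h post-dosing. Both increases and decreases versus DMSO were fitted.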

Read-out in test [4]: CD38, CD38 (gene 952)
The test is described as follows: BSK_SAg_CD38: BioMAP Diversity Plus: SAg Assay for CD38 Biomarker Activity (AID 2283087). The procedure, abridged:
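CD38 quantified by ELISA (fluorescence) in a superantigen-activated endothelial cell–PBMC co-culture at 24 h post-dose. Activity fitted in both directions relative to DMSO; parallel SRB and Alamar Blue cytotoxicity read-outs.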

Read-out in test [5]: CD40, CD40 (gene 958)
The test is described as follows: BSK_SAg_CD40: BioMAP Diversity Plus: SAg Assay for CD40 Biomarker Activity (AID 2283088). The procedure, abridged:
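HUVEC/PBMC co-culture, 24 h post-dose; CD40 by ELISA, fluorescence intensity; bidirectional fit vs DMSO negative control.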

Read-out in test [6]: CD69, CD69 (gene 969)
The test is described as follows: BSK_SAg_CD69: BioMAP Diversity Plus: SAg Assay for CD69 Biomarker Activity (AID 2283089).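 As to AC50: cell surface CD69 protein quantified by ELISA with fluorescence detection.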 An outline of the steps:
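HUVEC co-cultured with PBMC were dosed with chemical, and CD69 was measured by ELISA with fluorescence read-out 24 h later. Bidirectional curve fitting used DMSO as negative control and activity baseline.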

Read-out in test [7]: Monocyte Chemoattractant Protein-1 (MCP1), CCL2 (gene 6347)
The test is described as follows: BSK_SAg_MCP1: BioMAP Diversity Plus: SAg Assay for Monocyte Chemoattractant Protein-1 (MCP1) Biomarker Activity (AID 2283090). The procedure, abridged: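 Values derive from bidirectional fitting of ELISA-measured MCP1 against DMSO controls. Readings were taken 24 h after dosing human vascular endothelial cells co-cultured with peripheral blood mononuclear cells under superantigen stimulation.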

Read-out in test [8]: E-selectin (Homo sapiens) (UniProt P16581)
The test is described as follows: BSK_SAg_Eselectin: BioMAP Diversity Plus: SAg Assay for Eselectin Biomarker Activity (AID 2283091). An outline of the steps: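 E-selectin ELISA readout at 24 h post-dosing in human umbilical vein endothelial cell/PBMC co-culture; gain or loss of signal fitted relative to DMSO baseline.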

Read-out in test [9]: Monokine induced gamma interferon (MIG), CXCL9 (gene 4283)
The test is described as follows: BSK_SAg_MIG: BioMAP Diversity Plus: SAg Assay for Monokine induced gamma interferon (MIG) Biomarker Activity (AID 2283092). The procedure, abridged: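 HUVEC plus human PBMC co-culture, chemicals dosed and MIG (CXCL9) quantified by ELISA at 24 h. Bidirectional curve fitting against DMSO as negative control and baseline, so both gain and loss of signal count as activity.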

The source made the active and inactive calls. The calls were made as follows: active = hit-call score of the fitted dose curve at least 0.9, where 1 is the maximum; inactive = score below 0.9.

E-selectin (Homo sapiens), sequence (P16581 whole entry, looked up): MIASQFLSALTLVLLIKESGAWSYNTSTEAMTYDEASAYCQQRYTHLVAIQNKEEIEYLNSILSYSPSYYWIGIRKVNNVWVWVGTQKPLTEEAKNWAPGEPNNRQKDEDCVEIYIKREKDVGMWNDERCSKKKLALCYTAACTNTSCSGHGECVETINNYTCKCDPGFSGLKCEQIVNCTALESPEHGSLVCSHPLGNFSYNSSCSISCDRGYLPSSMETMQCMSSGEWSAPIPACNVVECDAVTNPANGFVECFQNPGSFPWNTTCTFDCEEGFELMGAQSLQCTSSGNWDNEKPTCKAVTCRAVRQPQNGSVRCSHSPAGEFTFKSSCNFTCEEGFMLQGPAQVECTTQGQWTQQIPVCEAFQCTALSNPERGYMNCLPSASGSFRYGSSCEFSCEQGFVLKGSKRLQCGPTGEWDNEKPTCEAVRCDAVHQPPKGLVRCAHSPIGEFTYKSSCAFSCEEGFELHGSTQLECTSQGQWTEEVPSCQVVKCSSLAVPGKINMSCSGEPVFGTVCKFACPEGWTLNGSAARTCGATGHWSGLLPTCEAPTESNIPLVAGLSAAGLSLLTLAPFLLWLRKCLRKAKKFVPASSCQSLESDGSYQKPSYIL
Tumor necrosis factor (Homo sapiens), sequence (P01375 whole entry, looked up): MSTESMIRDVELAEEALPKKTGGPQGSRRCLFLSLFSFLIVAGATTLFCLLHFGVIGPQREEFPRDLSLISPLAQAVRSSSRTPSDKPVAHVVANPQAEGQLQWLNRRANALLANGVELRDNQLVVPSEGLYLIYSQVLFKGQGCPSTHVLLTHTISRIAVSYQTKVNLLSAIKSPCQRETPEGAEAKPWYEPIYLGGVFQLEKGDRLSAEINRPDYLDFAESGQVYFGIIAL

Turning to `CCCCCCCCCCCCc1cccc(S(=O)(=O)O)c1`, the outcome in test [1], in test [2], in test [3], in test [4], in test [5] and in test [6] was inactive. Besides, the outcome in [7], in test [8] and in test [9] was inactive.

One may read the AC50 as the midpoint of the concentration-response curve, whichever way the signal moves. Turning to `OC(Cc1ccccc1Cl)(Cn1[nH]cnc1=S)C1(Cl)CC1` (configuration not stated), the outcome in [1], in test [2], in test [3], in test [7], in test [8] and in [9] was inactive. Also, the AC50 in test [4] is 20 µM (active); in test [5], 20 µM (active); in test [6], 14.1 µM (active).

For `O=[N+]([O-])c1ccc(Nc2ccccc2)cc1`, the outcome in test [1], in [2], in test [4], in [5], in [6] and in test [7] was inactive. Besides, the result in [8] and in test [9] was inactive. In addition, the AC50 in test [3] is 32.5 µM (active).

With `CCOP(=O)(OCC)SCCSCC`, the result in test [1], in test [2], in test [3], in test [4], in test [5] and in [6] was inactive. Further, the outcome in test [7], in test [8] and in test [9] was inactive.

With `Cc1c([N+](=O)[O-])c(C)c([N+](=O)[O-])c(C(C)(C)C)c1[N+](=O)[O-]`, the outcome in test [1], in test [2], in test [5], in test [6], in test [7] and in test [8] was inactive. For the same compound, the result in test [9] was inactive. For the same compound, the AC50 in [3] is 28 µM (active); in test [4], 1.63 µM (active).

Regarding `Oc1ccc(Cc2ccc(O)cc2)cc1`, the outcome in test [1], in [2], in test [3], in [4], in test [5] and in test [6] was inactive. The outcome in test [7], in test [8] and in [9] was inactive.

Turning to `CCOC(=O)C(SP(=S)(OC)OC)c1ccccc1` (configuration not stated), the result in test [1], in [2], in test [3], in [5], in [7] and in [8] was inactive. The outcome in test [9] was inactive. Also, the AC50 in [4] and in test [6] was 20 µM (active) each time.

On to `Oc1c(Br)cc(Br)cc1Br`, for which the outcome in test [1], in test [2], in test [3], in [7] and in test [9] was inactive. Besides, the AC50 was 30.3 µM (active) in [4], 20 µM (active) in test [5], 35 µM (active) in test [6] and 20 µM (active) in test [8].

Regarding `COc1ccccc1N`, the result in [1], in test [2], in [3], in [4], in test [5] and in test [6] was inactive. The outcome in test [7], in test [8] and in test [9] was inactive.

Turning to `OC(Cc1ccccc1Cl)(Cn1cncn1)C1(Cl)CC1` (configuration not stated), the outcome in test [1], in test [2], in [3], in test [4], in test [5] and in test [6] was inactive. Besides, the result in test [7], in test [8] and in [9] was inactive.

Consider `Nc1ccc(N)cc1`, for which the outcome in test [1], in [3], in test [4], in [5], in test [6] and in test [7] was inactive. Moreover, the result in test [8] and in test [9] was inactive. Besides, the AC50 in [2] was 5.53 µM (active).

Take `O=c1oc2ccccc2c(O)c1C(CC(O)c1ccc(-c2ccc(Br)cc2)cc1)c1ccccc1` (configuration not stated): the AC50 is 12.8 µM (active) in [1]; 19.1 µM (active) in test [2]; 23 µM (active) in test [4]; 14.1 µM (active) in [5]; 19.1 µM (active) in test [6]; 22.6 µM (active) in test [7]. Moreover, the AC50 is 28.6 µM (active) in test [8] and 33.3 µM (active) in test [9]. The result in test [3] was inactive.

Consider `CC(C)(C)c1cc([N+](=O)[O-])cc(C(C)(C)C)c1O`, for which the AC50 in test [1] was 0.452 µM (active); in test [4], 0.332 µM (active); in test [5], 0.474 µM (active); in [6] it was 0.322 µM (active); in [7], 0.458 µM (active); in [8], 0.219 µM (active). In addition, the result in test [2], in test [3] and in [9] was inactive.

`CCOC(=O)CCN(SN(C)C(=O)Oc1cccc2c1OC(C)(C)C2)C(C)C`: the outcome in test [1], in test [2] and in [3] was inactive. Also, the concentration at half-maximal activity (AC50) is 30 µM (active) in test [4]; 29.6 µM (active) in test [5]; 29.3 µM (active) in test [6]; 32 µM (active) in [7]; 27.7 µM (active) in test [8]; 35.4 µM (active) in test [9].

As to `CCOP(=S)(OCC)SCS(=O)(=O)C(C)(C)C`, the result in test [1], in [2], in [3], in [4], in [5] and in [6] was inactive. Also, the result in test [7], in test [8] and in test [9] was inactive.

As for `CCN(CC)C(=O)C(Cl)=C(C)OP(=O)(OC)OC`, the outcome in [1], in test [2], in test [3], in test [4], in test [5] and in [6] was inactive. Also, the result in test [7], in test [8] and in test [9] was inactive.

As to `CCCCN(CCCC)C(=S)[S-].CCCCN(CCCC)C(=S)[S-].[Ni+2]`, the outcome in test [1], in test [2], in [3], in test [4], in [5] and in test [6] was inactive. Also, the outcome in test [7], in test [8] and in test [9] was inactive.

Regarding `CC(C)N(C(=O)CCl)c1ccccc1`, the AC50 is 20 µM (active) in test [1]; 26 µM (active) in [3]; 20 µM (active) in test [4]; 27.5 µM (active) in test [5]; 20 µM (active) in test [6]; 27.9 µM (active) in test [7]. Also, the concentration at half-maximal activity (AC50) was 20 µM (active) in test [8] and 31.1 µM (active) in test [9]. Further, in test [2], the result was inactive.

For the origin of these results see PubChem BioAssay (EPA / NIEHS).
